This note sets out measurements from PubChem BioAssay (EPA / NIEHS).

Values joined by “and” are separate entries in the source; they are usually repeats but may differ in a detail not shown here. Identical values can stand only once. Some structures have more than one record in an assay (separate samples or runs), and their calls can disagree. Active and inactive are the calls of the source. Rule for the calls: active = hit-call score of the fitted dose curve at least 0.9, where 1 is the maximum; inactive = score below 0.9.

Read-out in test [1]: Vascular endothelial growth factor receptor 2 (Homo sapiens) (UniProt P35968)
The experiment in a line: BSK_4H_VEGFRII: BioMAP Diversity Plus: 4H Assay for Vascular endothelial growth factor receptor 2 (VEGFR2) Biomarker Activity (AID 2283031). The settings on record: primary human endothelial cells (HUVEC); actives raise or lower the signal. The essentials: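 Primary human umbilical vein endothelial cells (4H system), 24 h exposure; cell-surface VEGFR2 measured by ELISA. Bidirectional fitting versus DMSO; cytotoxicity checked in parallel by SRB total-protein staining.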

Read-out in test [2]: Human Leukocyte Antigen - DR isotype (HLADR), HLA-DRA (gene 3122)
The experiment in a line: BSK_BE3C_HLADR: BioMAP Diversity Plus: BE3C Assay for Human Leukocyte Antigen - DR isotype (HLADR) Biomarker Activity (AID 2283032). The settings on record: primary human bronchial epithelial cells; actives raise or lower the signal. In a few lines: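 Signal came from an ELISA for HLA-DR in human bronchial epithelial primary cells harvested 24 h after treatment; gain- and loss-of-signal fitting used DMSO controls as reference.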

Read-out in test [3]: Interferon-gamma inducible Protein 10 (IP10), CXCL10 (gene 3627)
Briefly: BSK_BE3C_IP10: BioMAP Diversity Plus: BE3C Assay for Interferon-gamma inducible Protein 10 (IP10) Biomarker Activity (AID 2283034). The settings on record: primary human bronchial epithelial cells; actives raise or lower the signal. The essentials:
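Using primary human bronchial epithelial cultures, the assay captures IP-10 by ELISA one day (24 h) after exposure. Parallel SRB staining of total protein flags overt cytotoxicity. Fits run bidirectionally relative to DMSO.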

Read-out in test [4]: Monokine induced gamma interferon (MIG), CXCL9 (gene 4283)
The experiment in a line: BSK_BE3C_MIG: BioMAP Diversity Plus: BE3C Assay for Monokine induced gamma interferon (MIG) Biomarker Activity (AID 2283035). The settings on record: primary human bronchial epithelial cells; actives raise or lower the signal. In a few lines: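 Primary human bronchial epithelial cells treated for 24 h; MIG levels measured by ELISA, fitted bidirectionally versus DMSO. Parallel SRB total-protein staining assessed cytotoxicity.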

Read-out in test [5]: Plasminogen activator inhibitor-1 (PAI1), SERPINE1 (gene 5054)
The experiment in a line: BSK_BE3C_PAI1: BioMAP Diversity Plus: BE3C Assay for Plasminogen activator inhibitor-1 (PAI1) Biomarker Activity (AID 2283037). The settings on record: primary human bronchial epithelial cells; actives raise or lower the signal. The essentials: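 PAI-1 biomarker levels in treated human bronchial epithelial cells are determined by ELISA at 24 h. Both increases and decreases relative to DMSO are fitted.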

Read-out in test [6]: urokinase plasminogen activator (uPA), PLAU (gene 5328)
Briefly: BSK_BE3C_uPA: BioMAP Diversity Plus: BE3C Assay for urokinase plasminogen activator (uPA) Biomarker Activity (AID 2283038).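 For outcome: uPA protein level quantified by ELISA in cell cultures; uPA read one day after compound addition.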 The settings on record: primary human bronchial epithelial cells; actives raise or lower the signal. The essentials:
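Primary human bronchial epithelial cells, uPA measured by ELISA 24 h after dosing. Bidirectional change relative to DMSO; cytotoxicity checked in parallel cultures by sulforhodamine B total-protein staining.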

Read-out in test [7]: Urokinase-type plasminogen activator receptor (uPAR), PLAUR (gene 5329)
Briefly: BSK_BE3C_uPAR: BioMAP Diversity Plus: BE3C Assay for Urokinase-type plasminogen activator receptor (uPAR) Biomarker Activity (AID 2283039).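 Note: cells exposed to compound for one day before measurement.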 The settings on record: primary human bronchial epithelial cells; actives raise or lower the signal. In a few lines:
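A uPAR ELISA serves as the readout, taken 24 h after treating primary human bronchial epithelial cells. Responses in either direction are fitted against DMSO, which defines baseline activity.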

Read-out in test [8]: Interleukin-6 (IL6), IL6 (gene 3569)
The experiment in a line: BSK_CASM3C_IL6: BioMAP Diversity Plus: CASM3C Assay for Interleukin-6 (IL6) Biomarker Activity for (AID 2283040). The settings on record: primary human coronary artery smooth muscle cells; actives raise or lower the signal.

Read-out in test [9]: Tissue plasminogen activator (tPA), PLAT (gene 5327)
Briefly: BSK_BE3C_tPA: BioMAP Diversity Plus: BE3C Assay for Tissue plasminogen activator (tPA) Biomarker Activity (AID 2283041).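 For outcome: tPA level quantified by ELISA one day after compound addition.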 The settings on record: primary human bronchial epithelial cells; actives raise or lower the signal. The essentials:
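Bidirectional curve fitting relative to DMSO defined activity, with tPA detected by ELISA in chemically treated human bronchial epithelial primary cells at 24 hours.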

Read-out in test [10]: Interleukin-8 (IL8), CXCL8 (gene 3576)
Briefly: BSK_CASM3C_IL8: BioMAP Diversity Plus: CASM3C Assay for Interleukin-8 (IL8) Biomarker Activity (AID 2283042).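 Note: IL-8 protein level quantified by ELISA.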 The settings on record: primary human coronary artery smooth muscle cells; actives raise or lower the signal.

Read-out in test [11]: Human Leukocyte Antigen - DR isotype (HLADR), HLA-DRA (gene 3122)
Briefly: BSK_CASM3C_HLADR: BioMAP Diversity Plus: CASM3C Assay for Human Leukocyte Antigen - DR isotype (HLADR) Biomarker Activity (AID 2283043).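 Note: cell-surface HLA-DR protein level quantified by ELISA.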 The settings on record: primary human coronary artery smooth muscle cells; actives raise or lower the signal.

Read-out in test [12]: Macrophage colony-stimulating factor (MCSF), CSF1 (gene 1435)
Briefly: BSK_CASM3C_MCSF: BioMAP Diversity Plus: CASM3C Assay for Macrophage colony-stimulating factor (MCSF) Biomarker Activity (AID 2283044).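 Note: M-CSF protein amount quantified by ELISA after 24 h exposure.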 The settings on record: primary human coronary artery smooth muscle cells; actives raise or lower the signal.

Read-out in test [13]: Low-density lipoprotein receptor (LDLR), LDLR (gene 3949)
The experiment in a line: BSK_CASM3C_LDLR: BioMAP Diversity Plus: CASM3C Assay for Low-density lipoprotein receptor (LDLR) Biomarker Activity (AID 2283045).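 Note: LDLR protein level on the cell surface quantified by ELISA.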 The settings on record: primary human coronary artery smooth muscle cells; actives raise or lower the signal.

Read-out in test [14]: Monocyte Chemoattractant Protein-1 (MCP1), CCL2 (gene 6347)
Briefly: BSK_CASM3C_MCP1: BioMAP Diversity Plus: CASM3C Assay for Monocyte Chemoattractant Protein-1 (MCP1) Biomarker Activity (AID 2283046).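 Note: MCP-1 level quantified by ELISA 24 h after dosing.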 The settings on record: primary human coronary artery smooth muscle cells; actives raise or lower the signal.

The nature of test [15]: BSK_CASM3C_Proliferation: Cell Proliferation Assessment in the BioMAP Diversity Plus: CASM3C Assay (AID 2283047).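 Note: sulforhodamine B total protein stain as relative cell number at 560 nm; sub-confluent cells exposed 48 h before staining; fitted both ways against DMSO so gain or loss of cell number.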 The settings on record: primary human coronary artery smooth muscle cells.
Read-out in test [16]: Monokine induced gamma interferon (MIG), CXCL9 (gene 4283)
Briefly: BSK_CASM3C_MIG: BioMAP Diversity Plus: CASM3C Assay for Monokine induced gamma interferon (MIG) Biomarker Activity (AID 2283048). The settings on record: primary human coronary artery smooth muscle cells; actives raise or lower the signal.

Read-out in test [17]: serum amyloid A (SAA), SAA1 (gene 6288)
Briefly: BSK_CASM3C_SAA: BioMAP Diversity Plus: CASM3C Assay for serum amyloid A (SAA) Biomarker Activity (AID 2283049).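 Note: SAA protein level quantified by ELISA.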 The settings on record: primary human coronary artery smooth muscle cells; actives raise or lower the signal.

Test [18] in a line: BSK_CASM3C_SRB: Viability Assessment in the BioMAP Diversity Plus: CASM3C Assay (AID 2283050).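 Note: cells exposed to compound for 24 h.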 The settings on record: primary human coronary artery smooth muscle cells.

As usually defined, the AC50 is the midpoint of the concentration-response curve, whichever way the signal moves.

Take `[Cd+2].[Cl-].[Cl-]`: the outcome in test [1], in test [3], in [4], in test [5], in [6] and in [7] was inactive. Further, the outcome in test [9] and in [10] was inactive. Besides, the AC50 in test [2] is 20 µM (active); in test [3] it was 20 µM (active); in [5] it was 3.97 µM (active); in [6] it was 29.9 µM (active); in [8] it was 4.02 µM (active) and 2.92 µM (active); in [9], 26 µM (active). The AC50 in [11] is 9.22 µM (active) and 6.47 µM (active); in [12], 6.22 µM (active) and 3.72 µM (active); in [13], 6.42 µM (active) and 6.31 µM (active); in test [14] it was 7.14 µM (active) and 4.39 µM (active); in [15], 2.7 µM (active) and 2.27 µM (active); in [16], 4.6 µM (active) and 4.58 µM (active). Moreover, the AC50 was 3.68 µM (active) and 2.71 µM (active) in [17]; 15.4 µM (active) and 15.2 µM (active) in test [18].
